Test results from the supplement of paper PMC10849652.
About 7,900 targets were measured; listed, in parts, are those with a hit and a random draw of the rest. About 0.6% of all pairs of compound and target were hits.

Experiments:
Experiment in all cases: log2 fold change, soluble protein after heating vs DMSO (PISA); higher = thermal stabilisation; K562 cells, 10 uM, 30 min; active = over 0.2 and 3.5 SD of the protein, either way, in both replicates (recomputed)
rucaparib = compound: CNCc1ccc(-c2[nH]c3cc(F)cc4c3c2CCNC4=O)cc1 [rucaparib]
How it was run: (§1)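 Values are thermal stability changes relative to control samples and are taken from duplicates. They are stated as log2 fold changes. Before quantification by TMTpro 16plex LC-MS/MS with equalised channel sums, K562 cells at 2×10^6 cells/mL were treated with 10 μM compound for 30 min, heated in aliquots for 3 min across 48°C-58°C, pooled, extracted in PBS with 0.5% NP-40 at 4°C, and centrifuged at 21,000xg for 90 min to give the soluble supernatant.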

encorafenib = compound: COC(=O)N[C@@H](C)CNc1nccc(-c2cn(C(C)C)nc2-c2cc(Cl)cc(NS(C)(=O)=O)c2F)n1 [encorafenib]
How it was run: as §1

saracatinib = compound: CN1CCN(CCOc2cc(OC3CCOCC3)c3c(Nc4c(Cl)ccc5c4OCO5)ncnc3c2)CC1 [saracatinib]
How it was run: as §1

sotrastaurin = compound: CN1CCN(c2nc(C3=C(c4c[nH]c5ccccc45)C(=O)NC3=O)c3ccccc3n2)CC1 [sotrastaurin]
How it was run: as §1

Tubastatin A = compound: CN1CCc2c(c3ccccc3n2Cc2ccc(C(=O)NO)cc2)C1 [Tubastatin A]
How it was run: as §1

[1] = compound: CNC(=O)C1=CC=CC=C1NC2=NC(=NC=C2Cl)NC3=C(C=C(C=C3)N4CCOCC4)OC
How it was run: as §1

defactinib = compound: CNC(=O)c1ccc(Nc2ncc(C(F)(F)F)c(NCc3nccnc3N(C)S(C)(=O)=O)n2)cc1 [defactinib]
How it was run: as §1

[2] = compound: CNc1nc(-c2ccc3c(N)n[nH]c3c2)cc(N2C[C@@H](C(=O)NC3CCCCC3)CC[C@H]2C)n1
How it was run: as §1

[3] = compound: COC(=O)[C@H](CCSC)NC(=O)C1=C(C=C(C=C1)NC[C@H](CS)N)C2=CC=CC=C2
How it was run: as §1

alvocidib = compound: CN1CC[C@H](c2c(O)cc(O)c3c(=O)cc(-c4ccccc4Cl)oc23)[C@H](O)C1 [alvocidib]
How it was run: as §1

Measured: log2 fold change

RNF41 (UniProt Q9H4P4)
inactive: rucaparib -0.087 | encorafenib -0.016

RELA (UniProt Q04206)
Sequence of UniProt Q04206 (Q04206 whole entry, looked up): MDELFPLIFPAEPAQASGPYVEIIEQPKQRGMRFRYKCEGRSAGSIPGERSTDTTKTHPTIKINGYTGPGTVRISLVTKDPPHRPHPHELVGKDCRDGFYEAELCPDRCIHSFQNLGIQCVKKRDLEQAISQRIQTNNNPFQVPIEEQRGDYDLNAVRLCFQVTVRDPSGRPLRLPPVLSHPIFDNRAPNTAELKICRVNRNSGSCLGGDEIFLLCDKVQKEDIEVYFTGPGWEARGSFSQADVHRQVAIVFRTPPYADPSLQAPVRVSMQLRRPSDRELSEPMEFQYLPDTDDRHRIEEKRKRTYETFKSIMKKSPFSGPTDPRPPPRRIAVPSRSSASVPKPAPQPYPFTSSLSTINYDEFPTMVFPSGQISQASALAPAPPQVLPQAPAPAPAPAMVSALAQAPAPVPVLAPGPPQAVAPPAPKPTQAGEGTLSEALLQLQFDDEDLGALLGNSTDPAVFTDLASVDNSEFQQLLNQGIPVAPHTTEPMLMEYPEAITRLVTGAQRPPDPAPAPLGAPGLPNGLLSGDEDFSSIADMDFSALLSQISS
inactive: saracatinib 0.027 | sotrastaurin -0.036 | Tubastatin A -0.017 | [1] 0.032 | defactinib -0.077 | rucaparib -0.026 | [2] -0.029 | encorafenib 0.044 | [3] -0.011

RUNX1 isoform 8 (UniProt Q01196)
Sequence of UniProt Q01196 (Q01196 whole entry, looked up): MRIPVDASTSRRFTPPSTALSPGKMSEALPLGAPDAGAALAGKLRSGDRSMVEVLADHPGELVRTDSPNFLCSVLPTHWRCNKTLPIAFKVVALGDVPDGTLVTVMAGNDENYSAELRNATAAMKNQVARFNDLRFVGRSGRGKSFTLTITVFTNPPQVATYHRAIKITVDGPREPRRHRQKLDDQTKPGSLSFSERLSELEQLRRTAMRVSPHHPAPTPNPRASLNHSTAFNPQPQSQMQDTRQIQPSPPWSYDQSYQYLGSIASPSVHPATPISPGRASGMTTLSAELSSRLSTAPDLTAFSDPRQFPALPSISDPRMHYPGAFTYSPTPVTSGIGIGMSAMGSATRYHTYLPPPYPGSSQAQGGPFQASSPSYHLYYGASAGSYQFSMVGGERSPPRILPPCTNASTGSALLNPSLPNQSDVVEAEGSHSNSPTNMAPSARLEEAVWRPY
inactive: saracatinib -0.025 | sotrastaurin -0.132 | [1] -0.046 | defactinib 0.01 | rucaparib 0.024 | [2] 0.014 | encorafenib 0.183 | [3] 0.047

RBBP6 (UniProt Q7Z6E9)
Sequence of UniProt Q7Z6E9 (Q7Z6E9 whole entry, looked up): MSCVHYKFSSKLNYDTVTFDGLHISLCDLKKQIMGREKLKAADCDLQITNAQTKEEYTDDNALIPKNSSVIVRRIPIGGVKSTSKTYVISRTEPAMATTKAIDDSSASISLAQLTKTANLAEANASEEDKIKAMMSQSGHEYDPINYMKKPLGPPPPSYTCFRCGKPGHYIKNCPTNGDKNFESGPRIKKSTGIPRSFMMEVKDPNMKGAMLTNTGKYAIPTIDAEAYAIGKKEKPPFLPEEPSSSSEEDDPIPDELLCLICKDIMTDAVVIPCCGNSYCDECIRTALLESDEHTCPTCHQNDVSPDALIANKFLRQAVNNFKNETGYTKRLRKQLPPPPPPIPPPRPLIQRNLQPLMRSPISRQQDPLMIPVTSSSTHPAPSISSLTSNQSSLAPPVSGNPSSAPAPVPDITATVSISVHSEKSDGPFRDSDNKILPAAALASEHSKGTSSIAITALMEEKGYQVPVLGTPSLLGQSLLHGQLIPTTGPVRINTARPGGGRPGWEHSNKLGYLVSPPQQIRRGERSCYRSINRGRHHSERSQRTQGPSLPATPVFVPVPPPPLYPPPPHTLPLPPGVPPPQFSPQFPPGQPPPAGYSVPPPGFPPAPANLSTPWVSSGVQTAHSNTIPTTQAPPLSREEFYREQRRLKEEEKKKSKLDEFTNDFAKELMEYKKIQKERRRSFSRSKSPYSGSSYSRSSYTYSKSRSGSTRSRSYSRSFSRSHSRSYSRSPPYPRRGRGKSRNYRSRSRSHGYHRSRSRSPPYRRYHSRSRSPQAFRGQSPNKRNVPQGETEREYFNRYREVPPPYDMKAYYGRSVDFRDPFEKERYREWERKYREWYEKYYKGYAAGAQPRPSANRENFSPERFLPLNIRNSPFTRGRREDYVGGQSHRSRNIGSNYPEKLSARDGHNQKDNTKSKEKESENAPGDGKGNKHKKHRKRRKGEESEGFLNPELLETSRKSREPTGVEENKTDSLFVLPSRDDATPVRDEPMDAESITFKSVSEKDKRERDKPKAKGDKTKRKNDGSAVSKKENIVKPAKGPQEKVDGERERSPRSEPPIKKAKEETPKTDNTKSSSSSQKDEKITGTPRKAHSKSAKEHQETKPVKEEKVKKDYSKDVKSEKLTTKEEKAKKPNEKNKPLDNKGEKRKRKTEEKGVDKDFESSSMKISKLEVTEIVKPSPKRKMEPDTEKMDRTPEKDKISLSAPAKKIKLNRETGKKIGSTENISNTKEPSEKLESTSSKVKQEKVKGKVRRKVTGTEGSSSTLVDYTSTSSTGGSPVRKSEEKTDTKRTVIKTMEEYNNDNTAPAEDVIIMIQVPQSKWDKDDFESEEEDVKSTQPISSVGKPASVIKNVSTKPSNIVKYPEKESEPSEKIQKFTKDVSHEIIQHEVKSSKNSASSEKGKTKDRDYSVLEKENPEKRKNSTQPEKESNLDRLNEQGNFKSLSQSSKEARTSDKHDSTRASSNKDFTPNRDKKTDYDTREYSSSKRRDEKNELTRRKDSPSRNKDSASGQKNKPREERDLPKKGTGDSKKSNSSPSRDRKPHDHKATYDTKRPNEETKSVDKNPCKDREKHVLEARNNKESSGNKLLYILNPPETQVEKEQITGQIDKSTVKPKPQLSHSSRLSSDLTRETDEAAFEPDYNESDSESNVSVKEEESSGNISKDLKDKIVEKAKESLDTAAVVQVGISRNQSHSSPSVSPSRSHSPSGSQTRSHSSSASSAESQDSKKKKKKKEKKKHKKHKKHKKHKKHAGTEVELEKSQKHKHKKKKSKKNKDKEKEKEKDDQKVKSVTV
inactive: sotrastaurin 0.11 | alvocidib -0.17 | Tubastatin A 0.074 | [1] -0.006 | defactinib -0.056 | rucaparib 0.067 | encorafenib 0.055 | [3] 0.04

RPS19 (UniProt M0R2L9)
inactive: Tubastatin A -0.186

RNF185 (UniProt Q96GF1)
Sequence of UniProt Q96GF1 (Q96GF1 whole entry, looked up): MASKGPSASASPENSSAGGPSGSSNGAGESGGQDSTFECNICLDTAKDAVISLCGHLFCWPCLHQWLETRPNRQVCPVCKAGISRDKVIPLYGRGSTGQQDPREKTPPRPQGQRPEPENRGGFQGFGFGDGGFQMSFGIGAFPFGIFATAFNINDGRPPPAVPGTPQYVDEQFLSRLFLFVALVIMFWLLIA
inactive: alvocidib -0.003 | Tubastatin A 0.011 | [1] 0.001 | defactinib -0.023 | rucaparib 0.006 | encorafenib -0.094 | [3] 0.125

SDC3 (UniProt O75056)
Sequence of UniProt O75056 (O75056 whole entry, looked up): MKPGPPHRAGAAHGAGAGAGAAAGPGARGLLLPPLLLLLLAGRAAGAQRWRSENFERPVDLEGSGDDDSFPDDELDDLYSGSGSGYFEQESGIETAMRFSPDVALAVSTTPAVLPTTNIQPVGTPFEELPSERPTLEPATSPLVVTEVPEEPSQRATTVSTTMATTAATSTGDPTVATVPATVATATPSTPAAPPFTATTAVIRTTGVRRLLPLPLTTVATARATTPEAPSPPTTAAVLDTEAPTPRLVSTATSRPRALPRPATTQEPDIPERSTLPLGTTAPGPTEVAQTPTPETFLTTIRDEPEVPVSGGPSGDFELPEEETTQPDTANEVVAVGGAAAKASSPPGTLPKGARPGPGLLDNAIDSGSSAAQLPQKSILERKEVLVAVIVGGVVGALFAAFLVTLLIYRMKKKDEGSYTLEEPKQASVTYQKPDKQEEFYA
inactive: saracatinib -0.251 | sotrastaurin -0.074 | alvocidib 0.051 | Tubastatin A 0.163 | defactinib -0.004 | rucaparib -0.513 | [2] 0.036 | encorafenib 0.125 | [3] 0.034

SAP30 (UniProt O75446)
Sequence of UniProt O75446 (O75446 whole entry, looked up): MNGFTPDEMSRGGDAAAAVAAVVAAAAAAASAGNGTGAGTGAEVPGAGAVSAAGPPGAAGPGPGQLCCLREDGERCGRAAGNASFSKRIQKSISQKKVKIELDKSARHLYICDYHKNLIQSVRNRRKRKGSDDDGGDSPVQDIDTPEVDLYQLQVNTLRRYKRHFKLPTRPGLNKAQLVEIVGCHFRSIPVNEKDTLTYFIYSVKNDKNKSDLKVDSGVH
inactive: saracatinib -0.018 | sotrastaurin -0.185 | alvocidib -0.035 | [1] 0.121 | defactinib -0.003 | [2] 0.014 | [3] 0.044

RALGPS2 (UniProt Q86X27)
Sequence of UniProt Q86X27 (Q86X27 whole entry, looked up): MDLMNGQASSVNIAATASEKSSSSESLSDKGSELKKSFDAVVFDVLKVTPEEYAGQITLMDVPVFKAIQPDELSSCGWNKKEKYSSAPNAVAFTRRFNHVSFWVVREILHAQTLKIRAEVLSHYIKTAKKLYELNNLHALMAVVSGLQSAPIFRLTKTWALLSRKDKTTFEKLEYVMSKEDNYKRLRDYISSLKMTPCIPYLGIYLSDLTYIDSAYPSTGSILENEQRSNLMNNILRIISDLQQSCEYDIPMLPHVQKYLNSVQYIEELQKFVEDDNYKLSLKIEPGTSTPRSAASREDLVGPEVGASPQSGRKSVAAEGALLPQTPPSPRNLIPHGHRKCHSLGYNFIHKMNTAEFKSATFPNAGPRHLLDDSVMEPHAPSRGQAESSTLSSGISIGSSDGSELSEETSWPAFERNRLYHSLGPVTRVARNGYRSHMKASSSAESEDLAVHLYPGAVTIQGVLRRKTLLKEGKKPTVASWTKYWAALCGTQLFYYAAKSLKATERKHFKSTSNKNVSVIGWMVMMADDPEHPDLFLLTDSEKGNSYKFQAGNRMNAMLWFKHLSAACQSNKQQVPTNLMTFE
inactive: saracatinib -0.042 | alvocidib 0.192 | Tubastatin A 0.18 | [1] -0.098 | defactinib 0.176 | rucaparib -0.133 | [2] 0.159 | encorafenib 0.425 | [3] -0.101

SF3B5 (UniProt Q9BWJ5)
Sequence of UniProt Q9BWJ5 (Q9BWJ5 whole entry, looked up): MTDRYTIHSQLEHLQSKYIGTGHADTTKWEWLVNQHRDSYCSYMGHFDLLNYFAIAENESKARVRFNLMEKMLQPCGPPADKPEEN
inactive: saracatinib -0.382 | sotrastaurin 0.055 | Tubastatin A 0.048 | [1] 0.023 | defactinib -0.039 | rucaparib 0.086 | [2] -0.015 | encorafenib -0.025 | [3] 0.061

RBMY1E (UniProt A6NEQ0)
Sequence of UniProt A6NEQ0 (A6NEQ0 whole entry, looked up): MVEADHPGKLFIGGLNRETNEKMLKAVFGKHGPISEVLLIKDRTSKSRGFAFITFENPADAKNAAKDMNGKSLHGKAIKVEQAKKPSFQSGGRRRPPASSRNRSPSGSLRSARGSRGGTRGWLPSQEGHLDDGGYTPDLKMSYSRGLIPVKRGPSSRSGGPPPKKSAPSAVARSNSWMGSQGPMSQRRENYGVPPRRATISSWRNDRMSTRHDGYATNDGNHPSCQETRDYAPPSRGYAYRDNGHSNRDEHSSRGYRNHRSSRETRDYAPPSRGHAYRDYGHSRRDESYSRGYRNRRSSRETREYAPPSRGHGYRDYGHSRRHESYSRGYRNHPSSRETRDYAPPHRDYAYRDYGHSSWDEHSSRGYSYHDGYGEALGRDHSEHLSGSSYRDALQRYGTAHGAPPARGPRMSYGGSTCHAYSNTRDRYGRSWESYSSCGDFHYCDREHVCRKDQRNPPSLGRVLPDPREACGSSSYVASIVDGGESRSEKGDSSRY
inactive: alvocidib -0.015 | Tubastatin A 0.016 | [1] -0.049 | rucaparib -0.055 | encorafenib 0.182

RMDN2 isoform 2 (UniProt Q96LZ7)
inactive: defactinib -0.218 | [3] -0.206

RNF26 (UniProt Q9BY78)
inactive: defactinib 0.119 | [3] 0.292

SCYL3 isoform 2 (UniProt Q8IZE3)
inactive: saracatinib 0.014 | alvocidib 0.142 | Tubastatin A -0.063 | [1] -0.042 | defactinib -0.014 | rucaparib 0.06 | [2] -0.009 | encorafenib 0.021 | [3] -0.025
